Screening results: PubChem, National Center for Advancing Translational Sciences (NCATS)
TRPML1 inh – human mucolipin-1 channel inhibition. Q9GZU1. TRPML1-inducible cells, Ca2+ dye fluorescence, FDSS; stronger effect = lower value; inhibition of EC80 agonist-evoked calcium signal. activity change, negative = inhibition, % (test concentration not listed). actives 0.02% (n = 390,000); in the data active = activity change below about -50%; inconclusive = between about -30% and that limit;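 also: stimulus is agonist 54-4 at its EC80 concentration; % is scaled to controls: 0 for no effect and ±100 for the full control effect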
Target sequence (Q9GZU1 whole entry, looked up): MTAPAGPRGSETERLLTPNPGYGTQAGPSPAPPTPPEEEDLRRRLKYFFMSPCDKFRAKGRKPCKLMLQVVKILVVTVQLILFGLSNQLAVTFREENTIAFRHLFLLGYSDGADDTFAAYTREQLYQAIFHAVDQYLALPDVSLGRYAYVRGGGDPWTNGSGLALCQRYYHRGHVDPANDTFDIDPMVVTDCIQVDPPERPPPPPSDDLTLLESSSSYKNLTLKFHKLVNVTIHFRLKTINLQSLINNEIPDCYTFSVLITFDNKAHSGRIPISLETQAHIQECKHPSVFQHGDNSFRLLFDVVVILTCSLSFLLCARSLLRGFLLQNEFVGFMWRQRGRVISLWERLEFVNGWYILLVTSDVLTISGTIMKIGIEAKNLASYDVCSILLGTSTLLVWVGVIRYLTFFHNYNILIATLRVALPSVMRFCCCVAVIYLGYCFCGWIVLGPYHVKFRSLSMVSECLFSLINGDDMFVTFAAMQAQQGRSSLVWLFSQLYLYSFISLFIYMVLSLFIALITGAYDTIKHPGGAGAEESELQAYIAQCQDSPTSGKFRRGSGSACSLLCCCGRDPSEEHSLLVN
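TRPML1-DL cells, Tet-induced overnight (~16 h, 37 °C) at 1,500 cells/well, were loaded with Ca8 no-wash dye plus quencher for 45-90 min at room temperature. Compounds were pinned during FDSS kinetic reading; agonist 54-4 at EC80 (4 uM final) then added.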
ALOX12 inh – inhibitors of human 12S-lipoxygenase ALOX12; purified 12hLO, xylenol orange hydroperoxide absorbance; Potency, µM (titrated, usually from 108 µM), for the others: at the highest dose activity change, negative = inhibition, actives largely listed as inhibitors; actives 1.1% (n = 580,000); AID 1671190; also: potency is read from the fitted curve at half-maximal effect; % is scaled to controls: 0 for no effect and ±100 for the full control effect
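Purified human 12hLO (150 nM final) in 25 mM Hepes, 0.01% Triton X-100, pH 7.0 was preincubated 15 min at room temperature with compound. Then 40 uM arachidonic acid was added, 30 min. Hydroperoxide was read by Fe-XO absorbance ratio 573/405 nm.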
Vif-APOBEC3F blk – inhibitors of Vif-A3F interaction. actives 0.2% (n = 390,000). HeLa A3F-eYFP + Vif (tagged APOBEC3F with the HIV-1 protein that degrades it), YFP fluorescence increase. Potency, µM (titrated, usually from 46.1 µM), for inactives: at the highest dose activity, negative = active. AID 602313; also: potency is read from the fitted curve at half-maximal effect; % of control where 0% means no effect; nearly all actives have a fitted effect of over 65% in size
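HeLa cells stably expressing Vif plus C-terminally eYFP-tagged A3F were seeded, incubated overnight at 37 deg C, dosed with compound, incubated overnight again at 37 deg C. Yellow fluorescence (Ex 488/Em 500-530) reported blocked Vif-mediated A3F-eYFP degradation.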
TRPML1 agonist – human mucolipin-1 channel agonism. activation, % (no concentration beside the values). Q9GZU1. TRPML1-expressing cells, Ca2+ dye fluorescence, FDSS. actives 0.12% (n = 410,000); in the data active = activation above about 50%; inconclusive = mostly about 30% to 49%; also: 0% is about no effect
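TRPML1-DL cells, Tet-induced overnight (~16 h, 37 degrees C), loaded 45-90 min at room temperature with Ca8 no-wash calcium dye plus quencher. FDSS fluorescence: 10 s baseline, compound pin-transfer, 110 s agonist read, then EC80 54-4 (4uM final) and 110 s antagonist read.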
Vif-APOBEC3G blk – inhibitors of Vif-APOBEC3G interaction; Q9HC16; HeLa A3G-eYFP + Vif (tagged APOBEC3G with the HIV-1 protein that degrades it), YFP fluorescence, overnight; Potency, µM (titrated, usually from 46.1 µM), without a hit: at the top dose activity, negative = active, hits mostly inhibitors; actives 0.076% (n = 410,000); AID 602310; also: potency is read from the fitted curve at half-maximal effect; % is scaled to controls: 0 for no effect and ±100 for the full control effect; nearly all actives have a fitted effect of over 60% in size
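Read-out is eYFP fluorescence (Ex 488/Em 500-530) from Vif-expressing HeLa A3G-eYFP cells; more signal means A3G escaped Vif-mediated degradation. Cells plated overnight, compound pinned in, incubated overnight at 37 deg C.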
Glioma ERSR ind – inducers of ER stress response in human glioma cells; AID 602332; Potency, µM, for the others: at the highest dose activation, most hits filed as activators; U87-MG GRP78 promoter luciferase reporter, 16 h; actives 0.02% (n = 420,000); also: potency is read from the fitted curve at half-maximal effect; series mostly up to about 76 µM; % of control where 0% means no effect; nearly all actives have a fitted effect of over 35% in size
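Stably transfected U87-MG human glioma cells carrying a GRP78-based luminescent sensor were seeded at 1000 cells/well, pin-dosed with compounds and incubated 16 h. Luciferase reagent was then added, and end-point luminescence was read after 10 min at room temperature.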
An asterisk follows results filed as active; ? = inconclusive; . = no result shown; ! = a repeat was not active; [ ] = remark or other dose. Hits are enriched below; roughly 1.3% of the tested compounds scored in any of these assays. Unless noted, calls follow the shape of the dose curve; as a rule, active = well fitted curve in the direction sought with a large enough effect; inconclusive = small, poorly fitted or top-dose-only effect, or another doubt; inactive = no such curve, though single readings can be large; an effect the other way counts as inactive or inconclusive.

SMILES	TRPML1 inh	ALOX12 inh	Vif-APOBEC3F blk	TRPML1 agonist	Vif-APOBEC3G blk	Glioma ERSR ind
COc1ccc(-c2oc3c(c2C(=O)OCCCO)C(OCCO)CCC3)cc1 (stereo not drawn)	.	14.7%	.	-0.9	.	.
Fc1cccc(C[n+]2csc3ccccc32)c1	17.2	17.8µM*	-9.7%	1.9	1.0%	1.6%
CC(Sc1cccc2cccnc12)C(=O)NC(=O)NC(C)(C)C (stereo not drawn)	.	12.6µM*	.	.	.	.
O=C1Nc2ccccc2N=C(c2ccccc2)C1Br (stereo not drawn)	-2.0	39.8µM*	16.4%	-0.6	-6.3%	5.1%
Fc1ccc(CN2CCCCCCC2)c(F)c1	13.3	0.447µM*	6.1%	-0.6	-2.3%	-6.3%
CN(C)c1ccc(/C=C/c2ccnc3cc(Cl)ccc23)cc1	.	.	.	105.4*	?	-0.8%
NC(=O)c1cc(NC(=O)c2cc(Br)c(Br)s2)cc(C(N)=O)c1	4.9	-13.3%	7.9%	-0.5	-4.6%	3.1%
O=C(NN1C(=O)/C(=C/C=C/c2ccco2)SC1=S)c1ccccc1O	3.0	12.6µM*	3.3%	1.0	-10.0%	-0.7%
COc1ccc(/C=C/c2nc3c(ccc4ccccc43)s2)c(OC)c1OC	.	-2.5%	.	.	.	.
Cc1ccc2c(c1)N(CC(=O)NCCC1=CCCCC1)C(=O)c1cccnc1O2	-2.2	20µM*	3.2%	-0.1	1.5%	-1.3%
COC(=O)C1=C(C)N(Cc2ccccc2)C(=S)NC1c1cccc(OC)c1 (stereo not drawn)	.	31.6µM*	.	.	.	.
COc1ccc(-c2onc3ccc(Br)cc23)cc1	11.7	-24.6%	-20.7%	1.9	-15.7%	2.3%
O=C(C1CCCN(Cc2cccc3ccccc23)C1)N1CCc2ccccc2C1 (stereo not drawn)	.	0.631µM*	.	.	.	.
CN(C)c1ccc(/C=C/c2ccnc3c2ccc2c(/C=C/c4ccc(N(C)C)cc4)ccnc23)cc1	.	.	.	0.4	1.2%	-4.8%
O=C(COC(=O)CSc1cccc2cccc(Cl)c12)Nc1ncc(C(F)(F)F)cc1Cl	26.2	28.2µM*	2.9%	2.3	2.1%	0.0%
O=C(NC(=S)NC1CCCCCCCCCCC1)c1cccnc1	-9.9	261.2%	0.4%	0.8	-0.2%	-6.2%
CC(C)CC(NC(=O)C(c1ccccc1)C(C)C)c1ccccc1 (stereo not drawn)	.	-20.6%	.	.	.	.
O=C(O)c1cccc(NC(=S)N/N=C/c2ccccc2OCc2ccc(Br)cc2)c1	-6.6	15.8µM*	-0.7%	-0.6	-0.7%	4.5%
Cn1c(CSc2nc3ccccc3s2)n[nH]c1=S	-9.3	?	2.6%	1.9	2.1%	-8.6%
O=C(C[C@H]1C/C=C\C[C@H](NC(=O)OCC2c3ccccc3-c3ccccc32)C(=O)O[C@H](c2ccccc2)CNC1=O)N[C@H](CO)Cc1ccccc1	-1.6	.	-12.7%	-0.1	-12.7%	28.2µM*
N#C/C(=C\c1ccc([N+](=O)[O-])o1)C(=O)Nc1ccc(F)cc1	-6.9	44.7µM*	22.4µM*	5.4	?	1.7%
NNCCc1ccccc1	26.1	5.44µM*!	-2.2%	0.4	-1.5%	?
COCCSc1ccccc1C(=O)Nc1ccc(Cl)cn1	-2.1	-12.7%	0.3%	-0.7	-5.6%	0.4%
O=C(O)C(c1c[nH]c2cc(F)ccc12)N1CCN(Cc2cccc3ccccc23)CC1 (stereo not drawn)	.	39.8µM*	.	.	.	.
CC1CCCN(C(=O)Cn2nc(C(=O)O)c3ccccc3c2=O)C1 (stereo not drawn)	.	0.6%	.	.	.	.
SMILES	TRPML1 inh	ALOX12 inh	Vif-APOBEC3F blk	TRPML1 agonist	Vif-APOBEC3G blk	Glioma ERSR ind
O=C(C1=Cc2sc3c(c2CS1)CCCC3)N1CCC2(CC1)OCCO2	.	35.5µM*	.	.	.	.
CN(C)c1ccc(C(=O)N2CCCC(Cn3cc(C(=O)N4CCCC4)nn3)C2)cc1 (stereo not drawn)	.	11.0%	.	.	.	1.8%
COc1ccc(-c2c(C(F)(F)F)oc3cc(OCC#N)ccc3c2=O)cc1	.	-10.3%	.	.	.	.
COc1ccc(CN2CCCCC23Cc2ccccc2CNC3=O)c(OC)n1 (stereo not drawn)	.	3.3%[6.33 µM]	.	.	.	.
C/C=C/Oc1ccc(C(=O)/C(=C\c2ccncc2)c2nc3ccccc3o2)cc1	.	8.4%	.	.	.	.
COc1ccc(C(=O)Oc2ccc3c(-c4ccc(OC)cc4)cc(=O)oc3c2)cc1	.	-11.6%	.	.	.	.
Fc1ccc(NC(=S)N/N=C/c2cccc(Br)c2)c(F)c1	15.4	-20.4%	9.9%	-0.2	0.5%	-5.3%
O=C1Nc2ccccc2CN(Cc2ccc(Cl)cc2)C12CCNC2 (stereo not drawn)	.	20µM*	.	.	.	.
CC(CCN1CCC(CN2C(=O)C(=O)NC[C@@H]2Cc2ccccc2)CC1)c1ccccc1 (stereo partly drawn)	-3.6	39.8µM*	8.7%	-0.2	-2.8%	-1.0%
Cc1ccc(N(C)C)cc1	.	6.2%	.	.	.	.
COc1cccc(NC(C)c2nc3scc(-c4cccs4)c3c(=O)[nH]2)c1 (stereo not drawn)	.	13.3%	.	.	.	.
Clc1ccc(N2CCN(Cc3ccco3)CC2)cc1	3.3	0.631µM*	7.5%	-0.1	-5.4%	-1.8%
S=c1nc(-c2ccccc2Br)[nH][nH]1	2.3	25.1µM*	-10.6%	0.2	.	-3.1%
CCN(C(=O)CSc1ncnc2ccccc12)c1ccccc1	.	9.2%	.	.	.	.
CCOc1ccc(-n2c(C)cc(/C=C3/C(=N)N4C(=NC3=O)SN=C4S(C)(=O)=O)c2C)cc1	-1.5	35.5µM*	-31.7%	0.5	0.3%	-2.4%
O=c1cc(C2=CCOCC2)oc2c(-c3cccc4[nH]ccc34)nccc12	.	35.5µM*	.	.	.	.
CCCOc1ccccc1OCC(=O)Nc1ccc2oc(C)nc2c1	.	8.5%	.	.	.	.
COC(=O)c1ccc(Nc2c([N+](=O)[O-])ccc3nonc23)cc1	28.0	0.0%	25.1µM*	0.9	?	-3.4%
Cc1ccc(C(=O)NC(=S)Nc2cccc(NC(=O)c3ccccc3)c2)cc1[N+](=O)[O-]	-2.0	25.1µM*	-10.5%	0.8	-0.4%	-3.8%
O=C(O)CCc1ccc(-c2ccc(Br)cc2)o1	-18.4	44.7µM*	0.9%	1.1	-0.3%	3.8%
Cc1nc(NC2CCCC2)sc1C(=O)NCCC(C)C	.	20µM*	.	.	.	.
CCN=c1scc(C)n1/N=C/c1ccc(O)c(O)c1O	10.0	?	-0.9%	0.1	-1.0%	-1.0%
COc1ccc2oc(=Nc3ccccc3)c(-c3nc4ccccc4[nH]3)cc2c1	51.9	3.2%	11.2µM*	0.3	-27.9%	3.0%
COc1ccc(N2CCN(c3nc(=S)n(-c4ccccc4)c(C)c3C(C)=O)CC2)cc1	-5.4	39.8µM*	-6.4%	0.2	-3.9%	-0.7%
COc1ccccc1NC(=O)Cc1csc(NC(=S)Nc2ccccc2)n1	8.0	17.8µM*	-2.4%	-0.1	-9.4%	-1.3%
CCC1(N2CCN(S(=O)(=O)c3ccc(F)c(C)c3)CC2)CCN(C(=O)C(C)C)C1 (stereo not drawn)	.	1.5%	.	.	.	.
